PubChem BioAssay (Tox21)
“And” between values parts separate entries of the source, which are not always exact repeats. Equal values may be shown once. Values without a mark were called inactive. Inconclusive results are not listed. Where a call stands in place of a potency, no number is given. The source made the active and inactive calls. The call rests on the fitted dose curve; in most records, active means well fitted curve in the direction sought with a large enough effect in the repeat runs; inconclusive means weak or mixed curves; inactive means no such curve, though single readings can be large; an effect the other way counts as inactive or inconclusive.

Key:
[1] = A CellTox Green Cytotoxicity Assay to monitor cytotoxicity in HEK293 cells - 40 hour (AID 1224871); further: nearly all actives have a fitted effect of over 45% in size; further: potency means the concentration at half of the fitted maximal effect
Method in brief: (§1)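 Fluorescence intensity, read at 0, 8, 16, 24, 32 and 40 h of compound treatment, reflected dye binding to DNA of dead HEK293 cells; compounds (23 nL, DMSO) were added 5 h after plating cells with reagent.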

[2] = qHTS RealTime-Glo MT Cell Viability Assay in HEK293 cells - 16 hour (AID 1224872); further: top concentration of the series differs between compounds; nearly all actives have a fitted effect of over 50% in size
Method in brief: (§2)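 HEK293 cells seeded with NanoLuc/prosubstrate reagent, rested 5 h at 37 C, then dosed and kept at 37 C up to 40 h. Nonlytic real-time luminescence from viable cells read at 0, 8, 16, 24, 32 and 40 h.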

[3] = qHTS RealTime-Glo MT Cell Viability Assay in HepG2 cells - 8 hour (AID 1224873); further: nearly all actives have a fitted effect of over 55% in size
Method in brief: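 HepG2 cells mixed with RealTime-Glo MT reagents (NanoLuc plus cell-permeant prosubstrate) were seeded at 600 cells/well, incubated 5 h at 37 C/5% CO2, then pinned with compounds in DMSO; nonlytic luminescence tracked viability during 40 h treatment.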

[4] = qHTS RealTime-Glo MT Cell Viability Assay in HEK293 cells - 40 hour (AID 1224874); settings: RealTime-Glo luminescence; max response: active compounds read low; further: nearly all actives have a fitted effect of over 50% in size
Method in brief: (§3)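 Viable HEK293 cells reduce a cell-permeant prosubstrate; the product diffuses out and is consumed by NanoLuc in the medium to give light. Compounds went in after a 5 h incubation and plates were read over the treatment course.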

[5] = A CellTox Green Cytotoxicity Assay to monitor cytotoxicity in HEK293 cells - 24 hour (AID 1224875); further: series mostly up to about 77 µM; nearly all actives have a fitted effect of over 45% in size
Method in brief: as §1

[6] = A CellTox Green Cytotoxicity Assay to monitor cytotoxicity in HepG2 cells - 16 hour (AID 1224876); further: nearly all actives have a fitted effect of over 45% in size
Method in brief: (§4)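 Using 1536-well format, dye-containing HepG2 suspension was seeded, allowed 5 h at 37 C/5% CO2, dosed by pintool with compounds, positive and negative controls, and imaged for fluorescence across 40 h.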

[7] = qHTS RealTime-Glo MT Cell Viability Assay in HepG2 cells - 32 hour (AID 1224877); further: nearly all actives have a fitted effect of over 55% in size
Method in brief: (§5)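 HepG2 cells (600/well) were dispensed with RealTime-Glo reagents, incubated 5 h at 37 °C, then treated with compounds in DMSO for up to 40 h. Nonlytic NanoLuc luminescence reflecting viable cells was read at each stated time point.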

[8] = A CellTox Green Cytotoxicity Assay to monitor cytotoxicity in HepG2 cells - 24 hour (AID 1224878); further: nearly all actives have a fitted effect of over 45% in size
Method in brief: as §4

[9] = A CellTox Green Cytotoxicity Assay to monitor cytotoxicity in HepG2 cells - 40 hour (AID 1224879); further: nearly all actives have a fitted effect of over 40% in size
Method in brief: as §4

[10] = qHTS RealTime-Glo MT Cell Viability Assay in HEK293 cells - 0 hour (AID 1224880)
Method in brief: as §3

[11] = A CellTox Green Cytotoxicity Assay to monitor cytotoxicity in HEK293 cells - 32 hour (AID 1224881); further: nearly all actives have a fitted effect of over 40% in size; further: potency means the concentration at half of the fitted maximal effect
Method in brief: as §1

[12] = A CellTox Green Cytotoxicity Assay to monitor cytotoxicity in HepG2 cells - 0 hour (AID 1224882); further: nearly all actives have a fitted effect of over 35% in size
Method in brief: as §4

[13] = A CellTox Green Cytotoxicity Assay to monitor cytotoxicity in HepG2 cells - 32 hour (AID 1224883); further: nearly all actives have a fitted effect of over 50% in size
Method in brief: as §4

[14] = A CellTox Green Cytotoxicity Assay to monitor cytotoxicity in HEK293 cells - 8 hour (AID 1224884); further: nearly all actives have a fitted effect of over 35% in size
Method in brief: as §1

[15] = qHTS RealTime-Glo MT Cell Viability Assay in HepG2 cells - 16 hour (AID 1224885); further: nearly all actives have a fitted effect of over 50% in size
Method in brief: as §5

[16] = qHTS RealTime-Glo MT Cell Viability Assay in HEK293 cells - 24 hour (AID 1224886)
Method in brief: as §2

[17] = qHTS RealTime-Glo MT Cell Viability Assay in HEK293 cells - 8 hour (AID 1224887)
Method in brief: as §3

[18] = A CellTox Green Cytotoxicity Assay to monitor cytotoxicity in HEK293 cells - 16 hour (AID 1224888); further: nearly all actives have a fitted effect of over 35% in size
Method in brief: as §1

[19] = qHTS RealTime-Glo MT Cell Viability Assay in HepG2 cells - 0 hour (AID 1224889); further: nearly all actives have a fitted effect of over 50% in size
Method in brief: as §5

[20] = A CellTox Green Cytotoxicity Assay to monitor cytotoxicity in HepG2 cells - 8 hour (AID 1224890); further: nearly all actives have a fitted effect of over 45% in size
Method in brief: as §4

SMILES	Potency [1]	Potency [2]	Potency [3]	max response [4]	Potency [5]	Potency [6]	Potency [7]	Potency [8]	Potency [9]	Potency [10]	Potency [11]	Potency [12]	Potency [13]	Potency [14]	Potency [15]	Potency [16]	Potency [17]	Potency [18]	Potency [19]	Potency [20]
Brc1cc(Br)c(Oc2cc(Br)c(Br)cc2Br)cc1Br	inactive	inactive	inactive	-1.98%	inactive	inactive	inactive	inactive	inactive	inactive	inactive	inactive	inactive	inactive	inactive	inactive	inactive	inactive	inactive	inactive
O=C1c2ccccc2C(=O)c2c(O)c(O)cc(O)c21	inactive	inactive	inactive	9.06%	inactive	inactive	inactive	inactive	inactive	inactive	inactive	inactive	inactive	inactive	inactive	inactive	inactive	inactive	inactive	inactive
CCC1(CO)COCOC1	inactive	inactive	inactive	-7.69%	inactive	inactive	inactive	inactive	inactive	inactive	inactive	inactive	inactive	inactive	–	inactive	inactive	inactive	inactive	inactive
C=C(C)CCCC(C)CCO (stereo not drawn)	inactive	inactive	inactive	-17.9%	inactive	inactive	inactive	inactive	inactive	inactive	inactive	inactive	inactive	inactive	–	inactive	inactive	inactive	inactive	inactive
COc1ccc(OC(=O)N(CC(=O)O)Cc2ccc(OCCc3nc(-c4ccccc4)oc3C)cc2)cc1	inactive	inactive	inactive	-9.99%	inactive	inactive	inactive	inactive	inactive	inactive	inactive	inactive	inactive	inactive	inactive	inactive	inactive	inactive	inactive	inactive
O[C@@H]1CO[C@H]2[C@@H]1OC[C@@H]2O	inactive	inactive	inactive	8.95%	inactive	inactive	inactive	inactive	inactive	inactive	inactive	inactive	inactive	inactive	inactive	inactive	inactive	inactive	inactive	inactive
N#[N+]c1ccc2c(S(=O)(=O)[O-])cccc2c1O	inactive	inactive	inactive	-19.6%	inactive	inactive	inactive	inactive	inactive	inactive	inactive	inactive	inactive	inactive	inactive	inactive	–	inactive	inactive	inactive
O=C(O)c1cccc(-c2noc(-c3ccccc3F)n2)c1	inactive	inactive	inactive	2.77%	inactive	inactive	inactive	inactive	inactive	inactive	inactive	inactive	inactive	inactive	inactive	inactive	inactive	inactive	inactive	inactive
Cc1cc(C)cc(N)c1	inactive	inactive	inactive	-4.23%	inactive	inactive	inactive	inactive	inactive	inactive	inactive	inactive	inactive	inactive	inactive	inactive	inactive	inactive	inactive	inactive
CCCCCCCCCCC(=O)O	inactive	inactive	inactive	3.53%	inactive	inactive	inactive	inactive	inactive	inactive	inactive	inactive	inactive	inactive	–	inactive	inactive	inactive	inactive	inactive
c1ccc2c(c1)CCc1ccccc1N2	49.2 µM (active)	inactive	inactive	-22.1% and -5.28%	inactive	inactive	inactive	inactive	inactive	inactive	49.2 µM (active)	–	inactive	inactive	inactive	inactive	inactive	inactive	inactive	inactive
Cc1cscn1	inactive	inactive	inactive	11.3%	inactive	inactive	inactive	inactive	inactive	inactive	inactive	inactive	inactive	inactive	inactive	inactive	inactive	inactive	inactive	inactive
CC(C)=CC(=O)C=C(C)C	inactive	inactive	inactive	9.12%	inactive	inactive	inactive	inactive	inactive	inactive	inactive	inactive	inactive	inactive	–	inactive	inactive	inactive	inactive	inactive
Cc1cc(C)c(N)cc1C	inactive	inactive	inactive	1.12%	inactive	inactive	inactive	inactive	inactive	inactive	–	inactive	inactive	inactive	inactive	inactive	inactive	inactive	inactive	inactive
